Results on 5 compounds are retold here after PubChem BioAssay (NCATS).

Assay [1] in a line: AP1 Signaling Pathway (AID 357; active means well fitted curve in either direction with a large enough effect, not every such curve was filed as active;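 further: ME-180 reporter cells stimulated with EGF at its EC50 level; on the % scale 0 is the no-effect control and ±100 the full control effect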). Conditions: ME-180 (cervical carcinoma) AP-1-bla reporter, EGF-induced, beta-lactamase ratio, 5 h; at 17.2 µM (top of the series) unless noted. The gist of the method:
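Read-out was the 460nm/530nm emission ratio (excitation 405nm) after CCF4 loading for 2.5 hours at room temperature. Cells carried an AP-1-driven beta-lactamase reporter, were stimulated with EC50 EGF plus compound for 5 hours, and AC50 values came from titrations.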

Assay [2] concerns the target Cytochrome P450 1A2 (Homo sapiens) (UniProt P05177). Description: p450-cyp1a2 (AID 410; calls by dose curve; further: potency means the concentration at half of the fitted maximal effect;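 on activity change, negative = inhibition: -100% = full effect of reference inhibitor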). In outline:
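O-Demethylation of luciferin 6' methyl ether by human CYP1A2 is monitored as luciferase luminescence. Substrate sits at Km (100uM); enzyme is 20nM. Values are scaled to 57 uM furafylline as maximal inhibition.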

Assay [3] is described as follows: Stat Signaling Pathway (AID 446; active means well fitted curve in either direction with a large enough effect, not every such curve was filed as active;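 further: ME-180 cervical cancer cells given 40 pM IL-6 alongside compound; SIE-controlled beta-lactamase reporter measured as 460/530 nm FRET emission ratio; on the % scale 0 is the no-effect control and ±100 the full control effect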). The gist of the method: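 FRET read-out (405 nm excitation, 460/530 nm emission) of a beta-lactamase reporter under a STAT-inducible element in ME-180 cervical carcinoma cells. Cells with compound receive 40 pM IL-6 for 5 h. Values are normalised to AC90 stimulation and AC90 JAK-inhibitor controls.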
For assay [4], the target named is Glucocorticoid receptor (Homo sapiens) (UniProt P04150). Description: GR-GFP Redistribution (AID 450;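 active means compounds whose dose series gives a full or clear partial fitted curve of increased nuclear translocation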; further: potency means the concentration at half of the fitted maximal effect). The note with it: U2OS GR-GFP nuclear translocation, laser cytometry, 2 h.
Glucocorticoid receptor (Homo sapiens), sequence (P04150 whole entry, looked up): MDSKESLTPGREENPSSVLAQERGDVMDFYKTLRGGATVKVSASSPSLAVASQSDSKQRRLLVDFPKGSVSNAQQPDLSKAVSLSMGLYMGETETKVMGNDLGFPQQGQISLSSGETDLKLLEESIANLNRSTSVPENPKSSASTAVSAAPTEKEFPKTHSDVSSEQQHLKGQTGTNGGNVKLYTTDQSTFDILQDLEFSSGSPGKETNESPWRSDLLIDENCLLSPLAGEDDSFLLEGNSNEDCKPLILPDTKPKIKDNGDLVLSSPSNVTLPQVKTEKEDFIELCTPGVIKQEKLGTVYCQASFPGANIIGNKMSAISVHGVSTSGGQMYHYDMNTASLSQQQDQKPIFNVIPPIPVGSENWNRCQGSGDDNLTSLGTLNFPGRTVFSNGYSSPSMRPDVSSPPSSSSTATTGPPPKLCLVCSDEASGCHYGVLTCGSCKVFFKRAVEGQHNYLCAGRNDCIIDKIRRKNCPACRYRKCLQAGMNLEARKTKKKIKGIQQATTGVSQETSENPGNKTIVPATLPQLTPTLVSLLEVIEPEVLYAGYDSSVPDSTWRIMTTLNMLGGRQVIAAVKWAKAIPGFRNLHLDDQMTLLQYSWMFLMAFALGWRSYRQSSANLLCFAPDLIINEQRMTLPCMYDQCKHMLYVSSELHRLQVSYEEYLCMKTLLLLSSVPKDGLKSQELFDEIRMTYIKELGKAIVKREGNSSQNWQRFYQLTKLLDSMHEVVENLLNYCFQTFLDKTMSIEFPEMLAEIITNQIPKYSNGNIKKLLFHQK
For assay [5], the target named is 3',5'-cyclic-AMP phosphodiesterase 4B (Homo sapiens) (UniProt Q07343). The experiment in a line: qHTS Assay for Inhibitors of PDE-IV (AID 607; active means well fitted activation curve with a large enough effect in the main read-out, with a control signal flat, not every such curve was filed as active; further: % of control where 0% means no effect). In outline:
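Cell-based read-out of cAMP via a modified cyclic nucleotide-gated channel and membrane potential dye (535/590 nm) in HEK293 cells expressing PDE4 endogenously. Compounds tested up to 22.9 uM final; 100 uM RO 20-1724 reference.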

The nature of assay [6]: qHTS Assay for Identification of Small Molecule Antagonists for Thrombopoietin (TPO) Signaling Pathway (AID 918). Further: potency means the concentration at half of the fitted maximal effect; nearly all actives have a fitted effect of over 60% in size. Conditions: TPO-dependent cell signaling reporter, antagonist mode. In outline:
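Inhibitors of TPO signaling are sought by stimulating IL-3-starved murine Ba/F3 cells (human TPO receptor, Glycoprotein IIb-driven luciferase) with TPO at its EC50 of 26 pM alongside compound. After 24 hrs at 37 C, reporter luminescence is measured.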

For assay [7], the target named is Muscarinic acetylcholine receptor M1 (Rattus norvegicus) (UniProt P08482). Description: qHTS Assay for Antagonists of Acetylcholine Muscarinic M1 Receptor: Measurement of IP-One Response (AID 944). Further: nearly all actives have a fitted effect of over 75% in size. In outline:
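Antagonist mode with rat M1 receptor transfected into CHO cells. Compound is added first for 10 min, carbachol at its EC80 follows for 30 min, and lysis reagents then allow TR-FRET detection of accumulated IP1.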

The target in assay [8] is Pyruvate kinase (Leishmania mexicana) (UniProt Q27686). Description: qHTS Validation Assay for Inhibitors of Leishmania Mexicana Pyruvate Kinase (AID 945).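 Further: 0% = DMSO only neutral control wells.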 The gist of the method:
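The enzyme is a highly purified E451W mutant of LmPYK used at 0.2 nM. It converts 0.5 mM PEP and 0.1 mM ADP over 1 h at room temperature; product ATP is quantified by luciferase luminescence relative to DMSO controls.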

Assay [9] deals with Pyruvate kinase PKM (Homo sapiens) (UniProt P14618). Description: qHTS Assay for Activators of Human Muscle Pyruvate Kinase (AID 954; active means well fitted curve in the direction sought with a large enough effect, not every such curve was filed as active;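 further: 0% = uninhibited enzyme and -100% = no enzyme or full thiadiazolimine inhibition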). The gist of the method:
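ATP production by PKM2 detected via luciferase luminescence after 1 h room-temperature reaction (0.1 nM enzyme, PEP at Km 0.5 mM, ADP 0.1 mM, pH 7.2 imidazole buffer). Inhibition scaled to no-enzyme control; activation referenced to 0.3 nM enzyme wells.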

Assay [10] deals with Alpha-galactosidase A (Homo sapiens) (UniProt P06280). The experiment in a line: Counterscreen for Glucocerebrosidase Inhibitors: qHTS Assay for Human alpha-Galactosidase at pH 4.5 (AID 992). Further: 0% is about no effect. In outline: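 Fluorogenic 1536-well qHTS at pH 4.5 (citrate, Tween-20): 2 nM enzyme, 80 uM 4-MU-alpha-galactoside, 20 min room temperature, NaOH/glycine stop. Titration 0.7 nM to 77 uM, data normalized to no-enzyme and full-activity controls, Hill-fitted AC50.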

Assay [11] concerns the target alpha-glucosidase (Oryza sativa, rice) (UniProt Q653V4). Description: Counterscreen for Glucocerebrosidase Inhibitors: qHTS Assay for Rice alpha-Glucosidase at pH 5.0 (AID 997).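 Further: 0% = full activity with enzyme and -100% = basal without enzyme.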 The gist of the method: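 Endpoint fluorogenic assay at pH 5.0: compounds (0.7 nM to 77 uM) titrated against 4 nM rice enzyme and 400 uM 4-MU-alpha-glucoside for 20 min at room temperature; NaOH/glycine stop, read ex 365/em 440 nm, Hill-fitted AC50.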

In assay [12] the target is Alpha-galactosidase (Coffea arabica) (UniProt Q42656). The experiment in a line: Counterscreen for Glucocerebrosidase Inhibitors: qHTS Assay for Coffee Bean alpha-Galactosidase at pH 5.9 (AID 998).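 Further: plate controls were uninhibited enzyme for no effect and no-enzyme basal signal for full effect.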 The gist of the method: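 In 50 mM citric acid pH 5.9 with 0.005% Tween-20, coffee bean enzyme hydrolyses 80 uM 4-MU alpha-D-galactopyranoside over 20 min at RT. Activity is normalized to controls; AC50 comes from Hill-modelled concentration-response data.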

Assay [13] concerns the target Cytochrome P450 3A4 (Homo sapiens) (UniProt P08684). The experiment in a line: qHTS Assay for Activators of Cytochrome P450 3A4 (AID 885). Further: nearly all actives have a fitted effect of over 65% in size. The gist of the method:
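Luminescent readout of luciferin formed from 25 uM Luciferin-PPXE (KM level) by 20 nM CYP3A4 in 200 mM KPO4, with 60 min NADPH-driven reaction at room temperature after 10 min compound exposure. Ketoconazole (57 uM) defined 100% inhibition.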

Assay [14] concerns the target Cytochrome P450 2D6 (Homo sapiens) (UniProt P10635). Description: qHTS Assay for Inhibitors and Substrates of Cytochrome P450 2D6 (AID 891). Further: nearly all actives have a fitted effect of over 60% in size. Further: potency means the concentration at half of the fitted maximal effect.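 On activity change, negative = inhibition: luciferin methyl ether substrate demethylated by CYP2D6 with NADPH regeneration; on the % scale 0 is the no-effect control and ±100 the full control effect.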 The gist of the method:
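Luminescent read-out of luciferin formed by 5 nM human CYP2D6 demethylating 30 uM Luciferin-ME EGE (Km level) over 60 min at room temperature after NADPH regeneration addition. Data normalized to full inhibition by 1.43 uM quinidine.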

In assay [15] the target is Cytochrome P450 2C9 (Homo sapiens) (UniProt P11712). Description: qHTS Assay for Inhibitors and Substrates of Cytochrome P450 2C9 (AID 883). Further: on the % scale 0 is the no-effect control and ±100 the full control effect; nearly all actives have a fitted effect of over 60% in size. The gist of the method: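 Human CYP2C9 (10nM) hydroxylated Luciferin-H (100uM, at its KM) to luciferin in 25mM KPO4. Compound was preincubated 10 min at 37C, then NADPH regeneration started a 60 min reaction at 37C. Luminescence was read after detection reagent, normalized to 57uM sulphaphenazole.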

In assay [16] the target is Cytochrome P450 2C19 (Homo sapiens) (UniProt P33261). The experiment in a line: qHTS Assay for Inhibitors and Substrates of Cytochrome P450 2C19 (AID 899). Further: on the % scale 0 is the no-effect control and ±100 the full control effect; nearly all actives have a fitted effect of over 60% in size. In outline: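 Human CYP2C19 (5nM) with Luciferin-H EGE at 10uM (its KM) in 50mM KPO4 was preincubated with compound for 10 min at 37C. NADPH regeneration started a 60 min 37C reaction. Luciferin was read by luminescence, normalized to 57uM ketoconazole.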
Cytochrome P450 2C19 (Homo sapiens), sequence (P33261 whole entry, looked up): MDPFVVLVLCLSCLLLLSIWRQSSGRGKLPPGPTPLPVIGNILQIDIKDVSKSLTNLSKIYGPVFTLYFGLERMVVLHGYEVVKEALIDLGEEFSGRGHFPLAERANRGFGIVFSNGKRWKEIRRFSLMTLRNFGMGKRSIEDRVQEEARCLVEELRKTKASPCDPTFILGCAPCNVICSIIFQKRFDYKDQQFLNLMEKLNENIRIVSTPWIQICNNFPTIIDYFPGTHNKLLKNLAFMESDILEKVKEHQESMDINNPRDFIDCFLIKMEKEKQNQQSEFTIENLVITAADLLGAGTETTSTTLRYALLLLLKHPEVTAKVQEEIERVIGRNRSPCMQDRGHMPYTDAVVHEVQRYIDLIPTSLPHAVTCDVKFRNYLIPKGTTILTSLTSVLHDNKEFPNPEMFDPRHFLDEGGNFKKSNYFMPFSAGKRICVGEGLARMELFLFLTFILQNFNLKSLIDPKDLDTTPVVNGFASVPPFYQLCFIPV

Assay [17] in a line: NFAT Signaling Pathway (AID 444; active means well fitted curve in either direction with a large enough effect, not every such curve was filed as active;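 further: carbachol stimulus at about its EC50 of 1 µM final; on the % scale 0 is the no-effect control and ±100 the full control effect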). Conditions: Jurkat NFAT-bla M1, carbachol, beta-lactamase ratio, 5 h; at 17.2 µM (top of the series) unless noted. The gist of the method:
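Jurkat cells carrying an NFAT-driven β-lactamase reporter and co-transfected muscarinic M1 receptor were treated with compound plus carbachol (1 uM final, an EC50 level) for 5 h at 37 °C. CCF4 loading followed for 1 h at RT; 460/530 nm ratio gave %activity.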

Values without a mark were called inactive. Inconclusive results are not listed. The source made the active and inactive calls. Unless noted, the call rests on the fitted dose curve; in most records, active means well fitted curve in the direction sought with a large enough effect; inconclusive means small, poorly fitted or top-dose-only effect, or another doubt; inactive means no such curve, though single readings can be large; an effect the other way counts as inactive or inconclusive.

Cytochrome P450 1A2 (Homo sapiens), sequence (P05177 whole entry, looked up): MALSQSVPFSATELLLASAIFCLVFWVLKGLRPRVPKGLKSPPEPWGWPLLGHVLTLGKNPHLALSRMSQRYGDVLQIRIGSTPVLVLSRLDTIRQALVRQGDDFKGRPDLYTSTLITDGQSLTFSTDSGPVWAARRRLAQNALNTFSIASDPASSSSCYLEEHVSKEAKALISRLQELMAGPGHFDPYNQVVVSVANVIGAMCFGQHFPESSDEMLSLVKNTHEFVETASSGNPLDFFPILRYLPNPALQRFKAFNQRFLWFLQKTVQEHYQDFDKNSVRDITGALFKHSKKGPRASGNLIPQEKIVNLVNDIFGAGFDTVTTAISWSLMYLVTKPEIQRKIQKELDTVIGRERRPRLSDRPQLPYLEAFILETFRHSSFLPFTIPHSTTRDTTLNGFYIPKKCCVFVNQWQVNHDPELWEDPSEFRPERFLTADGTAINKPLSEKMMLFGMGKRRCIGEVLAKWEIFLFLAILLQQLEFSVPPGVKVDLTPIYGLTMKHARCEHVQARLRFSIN
3',5'-cyclic-AMP phosphodiesterase 4B (Homo sapiens), sequence (Q07343 whole entry, looked up): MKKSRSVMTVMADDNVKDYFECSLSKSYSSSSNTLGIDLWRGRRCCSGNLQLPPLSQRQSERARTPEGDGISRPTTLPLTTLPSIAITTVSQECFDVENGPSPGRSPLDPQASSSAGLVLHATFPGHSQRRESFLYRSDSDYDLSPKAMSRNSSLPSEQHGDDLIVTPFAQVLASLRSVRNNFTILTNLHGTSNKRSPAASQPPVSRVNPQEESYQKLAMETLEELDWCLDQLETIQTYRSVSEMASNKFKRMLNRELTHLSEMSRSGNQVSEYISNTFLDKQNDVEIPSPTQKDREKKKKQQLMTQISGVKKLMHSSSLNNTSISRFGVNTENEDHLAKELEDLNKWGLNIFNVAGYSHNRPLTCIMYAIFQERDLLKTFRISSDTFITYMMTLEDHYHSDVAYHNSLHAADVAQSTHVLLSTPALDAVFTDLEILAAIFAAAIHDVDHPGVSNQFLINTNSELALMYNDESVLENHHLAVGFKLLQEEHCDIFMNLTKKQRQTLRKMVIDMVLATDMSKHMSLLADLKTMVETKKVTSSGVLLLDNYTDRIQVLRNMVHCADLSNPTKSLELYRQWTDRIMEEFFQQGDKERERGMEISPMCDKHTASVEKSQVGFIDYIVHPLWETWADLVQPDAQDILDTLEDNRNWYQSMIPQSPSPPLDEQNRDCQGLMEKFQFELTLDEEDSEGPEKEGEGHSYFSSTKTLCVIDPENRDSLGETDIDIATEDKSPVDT
Cytochrome P450 2D6 (Homo sapiens), sequence (P10635 whole entry, looked up): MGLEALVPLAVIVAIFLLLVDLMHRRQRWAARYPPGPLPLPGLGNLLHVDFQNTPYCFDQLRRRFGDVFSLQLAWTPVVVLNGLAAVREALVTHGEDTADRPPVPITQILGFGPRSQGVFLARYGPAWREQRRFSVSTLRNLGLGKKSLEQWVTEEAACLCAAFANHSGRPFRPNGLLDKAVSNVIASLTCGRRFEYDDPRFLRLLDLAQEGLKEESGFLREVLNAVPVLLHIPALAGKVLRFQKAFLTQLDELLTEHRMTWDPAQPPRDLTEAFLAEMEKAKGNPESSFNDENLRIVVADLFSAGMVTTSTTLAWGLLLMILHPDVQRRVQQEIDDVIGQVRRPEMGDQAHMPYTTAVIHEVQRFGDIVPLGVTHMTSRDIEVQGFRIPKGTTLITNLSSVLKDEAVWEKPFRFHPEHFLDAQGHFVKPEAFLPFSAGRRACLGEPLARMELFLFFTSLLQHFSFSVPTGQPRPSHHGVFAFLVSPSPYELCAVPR
Cytochrome P450 3A4 (Homo sapiens), sequence (P08684 whole entry, looked up): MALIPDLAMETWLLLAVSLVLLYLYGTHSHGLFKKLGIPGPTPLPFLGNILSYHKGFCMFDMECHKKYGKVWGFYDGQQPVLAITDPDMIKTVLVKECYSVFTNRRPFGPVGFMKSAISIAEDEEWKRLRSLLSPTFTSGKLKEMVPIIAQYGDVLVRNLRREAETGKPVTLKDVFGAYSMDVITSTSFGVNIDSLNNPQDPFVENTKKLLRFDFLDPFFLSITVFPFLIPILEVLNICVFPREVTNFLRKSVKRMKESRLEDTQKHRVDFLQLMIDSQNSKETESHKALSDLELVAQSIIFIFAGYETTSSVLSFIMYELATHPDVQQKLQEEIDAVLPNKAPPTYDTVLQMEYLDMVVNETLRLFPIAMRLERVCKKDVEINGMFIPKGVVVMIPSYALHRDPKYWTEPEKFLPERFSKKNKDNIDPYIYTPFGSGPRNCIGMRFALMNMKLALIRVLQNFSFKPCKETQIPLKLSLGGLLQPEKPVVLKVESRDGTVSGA
Pyruvate kinase PKM (Homo sapiens), sequence (P14618 whole entry, looked up): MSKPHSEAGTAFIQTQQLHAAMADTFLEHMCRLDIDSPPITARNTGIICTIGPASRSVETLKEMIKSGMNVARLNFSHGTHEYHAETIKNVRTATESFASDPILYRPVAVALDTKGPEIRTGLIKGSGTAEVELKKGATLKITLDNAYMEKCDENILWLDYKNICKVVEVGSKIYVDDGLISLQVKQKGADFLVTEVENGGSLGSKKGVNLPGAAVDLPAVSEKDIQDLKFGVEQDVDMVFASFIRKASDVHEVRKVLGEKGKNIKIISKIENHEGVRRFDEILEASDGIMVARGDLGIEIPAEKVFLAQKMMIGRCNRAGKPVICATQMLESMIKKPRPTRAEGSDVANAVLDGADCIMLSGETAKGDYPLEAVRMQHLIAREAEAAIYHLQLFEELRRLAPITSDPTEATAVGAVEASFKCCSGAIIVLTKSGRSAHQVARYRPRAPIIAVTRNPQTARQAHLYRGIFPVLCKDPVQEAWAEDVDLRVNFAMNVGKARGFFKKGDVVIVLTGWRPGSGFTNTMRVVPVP
Muscarinic acetylcholine receptor M1 (Rattus norvegicus), sequence (P08482 whole entry, looked up): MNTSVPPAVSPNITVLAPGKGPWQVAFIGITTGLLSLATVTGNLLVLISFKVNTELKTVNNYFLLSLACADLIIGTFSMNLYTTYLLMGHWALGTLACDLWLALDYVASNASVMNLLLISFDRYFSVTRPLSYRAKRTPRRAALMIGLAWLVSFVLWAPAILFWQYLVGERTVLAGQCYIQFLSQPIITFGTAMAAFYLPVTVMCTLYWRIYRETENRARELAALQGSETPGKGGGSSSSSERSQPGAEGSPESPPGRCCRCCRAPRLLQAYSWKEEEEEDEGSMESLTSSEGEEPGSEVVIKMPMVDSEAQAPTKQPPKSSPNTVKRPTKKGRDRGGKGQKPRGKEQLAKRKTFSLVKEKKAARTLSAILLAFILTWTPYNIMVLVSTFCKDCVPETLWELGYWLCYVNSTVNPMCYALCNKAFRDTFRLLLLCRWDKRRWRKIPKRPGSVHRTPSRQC
Pyruvate kinase (Leishmania mexicana), sequence (Q27686 2-499 E452W): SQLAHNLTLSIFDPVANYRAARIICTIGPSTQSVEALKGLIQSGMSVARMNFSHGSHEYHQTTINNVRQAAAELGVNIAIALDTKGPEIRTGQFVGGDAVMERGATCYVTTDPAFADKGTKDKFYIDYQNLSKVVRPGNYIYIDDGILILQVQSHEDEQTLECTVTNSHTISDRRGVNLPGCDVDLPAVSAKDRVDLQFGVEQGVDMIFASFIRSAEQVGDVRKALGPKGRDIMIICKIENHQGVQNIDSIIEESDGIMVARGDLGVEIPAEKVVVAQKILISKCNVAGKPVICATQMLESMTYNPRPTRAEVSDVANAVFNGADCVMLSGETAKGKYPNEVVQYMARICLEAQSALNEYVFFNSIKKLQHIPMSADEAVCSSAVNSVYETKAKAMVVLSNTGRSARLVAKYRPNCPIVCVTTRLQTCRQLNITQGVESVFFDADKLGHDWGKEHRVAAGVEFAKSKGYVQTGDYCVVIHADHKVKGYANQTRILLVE

`CCCN1CCc2cccc3c2[C@@H]1Cc1ccc(O)c(O)c1-3`: the activity change, negative = inhibition in assay [1] was 6.42% [at 38 µM]. The Potency in assay [2] was 3.98 µM (active); in assay [4], more than 46 µM; in assay [6] it was 12.6 µM (active). Moreover, the call in assay [3], in [5], in [9], in [10], in [11] and in assay [12] was inactive. Also, the Potency result in assay [7] and in assay [8] was “inactive” each time.

Regarding `COc1ccc2[nH]c3c(c2c1)CCN=C3C`, the activity change, negative = inhibition in assay [1] is -4.7%. For the same compound, the Potency in assay [2] was 1.58 µM (active); in assay [4] it was more than 20.6 µM; in [14] it was 0.631 µM (active). Also, the call in assay [3] and in assay [5] was inactive. The Potency result in assay [13] was “inactive”.

With `COC[C@@H]1OC(=O)c2coc3c2[C@]1(C)C1=C(C3=O)[C@H]2CCC(=O)[C@]2(C)C[C@@H]1OC(C)=O`, the activity change, negative = inhibition in [1] was -78.2% [at 38 µM] (active). The Potency entry in assay [2], in [15], in assay [14] and in assay [16] was “inactive” in each case. Moreover, the Potency in [4] was more than 46 µM. Also, the compound was classed as inactive in assay [5].

As to `CCN(CC)CCN=Cc1c(O)n(CCc2ccccc2)c(=O)[nH]c1=O`, the activity change, negative = inhibition in assay [1] is -7.05%; in assay [17], -1.81%. For the same compound, the outcome in [3] was inactive.

On to `Cc1ccc(-n2c(O)c(C=NCCN3CCOCC3)c(=O)[nH]c2=O)cc1`, for which the activity change, negative = inhibition in assay [1] is 6.04%; in assay [17], 13.7%. Further, the compound was called inactive in assay [3].
